Reference: PubChem BioAssay (NCATS)
Unmarked numbers belong to inactive results. Results filed as inconclusive are left out. Calls of active or inactive are those of the source. Unless noted, the call rests on the fitted dose curve; in most records, active means well fitted curve in either direction with a large enough effect (not every such curve was filed as active); inconclusive means small, poorly fitted or top-dose-only effect, or another doubt; inactive means flat fitted curve, though single readings scatter.

What was measured:
[1] = target: Lysosomal acid glucosylceramidase (Homo sapiens) (UniProt P04062); experiment: Glucocerebrosidase-p2 (AID 348; in the data active means potency below about 10 µM; further: potency means the concentration at half of the fitted maximal effect); details: purified GBA, blue fluorogenic substrate, 40 min
Sequence of Lysosomal acid glucosylceramidase (Homo sapiens) (P04062 whole entry, looked up): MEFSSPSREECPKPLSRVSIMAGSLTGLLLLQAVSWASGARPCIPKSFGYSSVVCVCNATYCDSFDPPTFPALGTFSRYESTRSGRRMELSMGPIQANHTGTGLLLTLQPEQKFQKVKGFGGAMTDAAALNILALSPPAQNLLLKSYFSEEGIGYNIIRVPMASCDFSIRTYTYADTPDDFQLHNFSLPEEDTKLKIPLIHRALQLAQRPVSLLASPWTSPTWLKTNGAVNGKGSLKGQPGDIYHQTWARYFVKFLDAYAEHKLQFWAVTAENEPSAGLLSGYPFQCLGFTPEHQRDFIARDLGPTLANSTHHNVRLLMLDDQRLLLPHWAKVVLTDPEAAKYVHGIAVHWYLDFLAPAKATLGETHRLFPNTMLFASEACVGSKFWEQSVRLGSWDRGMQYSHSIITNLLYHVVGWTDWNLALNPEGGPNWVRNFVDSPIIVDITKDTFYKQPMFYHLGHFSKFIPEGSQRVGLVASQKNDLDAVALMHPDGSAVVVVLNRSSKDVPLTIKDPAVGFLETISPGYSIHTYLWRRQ
How it was run: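 Compounds titrated from 0.6 nM upwards against 0.2 nM enzyme in pH 5.9 citric acid/KH2PO4, taurocholate, tween-20; blue fluorogenic substrate 80 uM, 40 min room temperature, stopped and read Ex 365/Em 440 for AC50.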

[2] = AP1 Signaling Pathway (AID 357); details: ME-180 AP-1-bla reporter, EGF-induced, beta-lactamase ratio, 5 h; at 7.69 µM (top of the series) unless noted; further: on the % scale 0 is the no-effect control and ±100 the full control effect
How it was run: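 In this screen, ME-180 cells in Opti-MEM with 0.5% dialyzed FBS received EC50 EGF and compound titrations for 5 h. AP-1 reporter beta-lactamase was detected via CCF4 ratio, giving AC50 for positive and negative modulators.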

[3] = target: Cytochrome P450 1A2 (Homo sapiens) (UniProt P05177); experiment: p450-cyp1a2 (AID 410; calls by dose curve; further: potency means the concentration at half of the fitted maximal effect;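 on activity change, negative = inhibition: -100% = full effect of reference inhibitor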); details: recombinant CYP1A2, luciferin-ME demethylation, luminescence; series mostly up to 11.4 µM
Sequence of Cytochrome P450 1A2 (Homo sapiens) (P05177 whole entry, looked up): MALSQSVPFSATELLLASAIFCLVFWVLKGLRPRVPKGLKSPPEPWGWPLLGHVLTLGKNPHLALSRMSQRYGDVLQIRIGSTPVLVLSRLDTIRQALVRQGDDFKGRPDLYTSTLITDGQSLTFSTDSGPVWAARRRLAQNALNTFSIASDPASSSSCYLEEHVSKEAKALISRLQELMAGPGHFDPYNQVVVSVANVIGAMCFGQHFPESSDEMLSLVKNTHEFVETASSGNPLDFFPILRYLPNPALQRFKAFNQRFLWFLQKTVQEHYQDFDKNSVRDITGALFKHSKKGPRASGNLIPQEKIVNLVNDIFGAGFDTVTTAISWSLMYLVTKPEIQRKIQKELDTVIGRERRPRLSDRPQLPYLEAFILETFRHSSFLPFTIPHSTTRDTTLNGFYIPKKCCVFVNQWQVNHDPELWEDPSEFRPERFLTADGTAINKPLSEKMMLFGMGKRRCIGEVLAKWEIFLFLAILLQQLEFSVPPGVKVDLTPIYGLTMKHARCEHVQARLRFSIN
How it was run: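 Human CYP1A2 (20nM) demethylated Luciferin-ME at its Km (100uM) in 100mM KPO4. After 10 min compound preincubation, NADPH regeneration ran the reaction 60 min at room temperature. Luciferin was read by luminescence, normalized to 57 uM furafylline.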

[4] = NFAT Signaling Pathway (AID 444); details: Jurkat NFAT-bla M1, carbachol, beta-lactamase ratio, 5 h; at 7.69 µM (top of the series) unless noted;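 further: carbachol stimulus at about its EC50 of 1 µM final; on the % scale 0 is the no-effect control and ±100 the full control effect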
How it was run: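 Jurkat cells carrying an NFAT-driven β-lactamase reporter and co-transfected muscarinic M1 receptor were treated with compound plus carbachol (1 uM final, an EC50 level) for 5 h at 37 °C. CCF4 loading followed for 1 h at RT; 460/530 nm ratio gave %activity.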

[5] = Stat Signaling Pathway (AID 446); details: ME-180 SIE beta-lactamase reporter, IL-6 stimulated, 5 h; at 7.69 µM (top of the series) unless noted;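 further: ME-180 cervical cancer cells given 40 pM IL-6 alongside compound; SIE-controlled beta-lactamase reporter measured as 460/530 nm FRET emission ratio; on the % scale 0 is the no-effect control and ±100 the full control effect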
How it was run: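 ME-180 cells carrying a SIE-driven beta-lactamase reporter are stimulated with 40 pM IL-6 for 5 h at 37C in the presence of compound. The 460/530 nm FRET substrate ratio is read after 2.5 h at RT. Data are normalised to 300 pM IL-6 and to 125 nM JAK inhibitor controls.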

[6] = target: Mitogen-activated protein kinase 10 (Mus musculus) (UniProt Q61831); experiment: JNK3 AlphaScreen Assay (AID 530); details: JNK3 lysate, c-Jun phosphorylation; series mostly up to 11.4 µM;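 further: kinase came from lysate of stimulated human HepG2 cells; signal reports phosphorylation of biotinylated GST-cJun 1-79 at Ser73 with 10 µM ATP; on the % scale 0 is the no-effect control and ±100 the full control effect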
How it was run: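 JNK3 came from HepG2 lysates pre-activated with IL-1beta and TNF-alpha and phosphorylated biotinylated GST-cJun (1-79) at 10 uM ATP, pH 7.6, room temperature. Compounds were titrated. AlphaScreen signal used anti-phospho-cJun (Ser73) antibody.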

[7] = target: 3',5'-cyclic-AMP phosphodiesterase 4B (Homo sapiens) (UniProt Q07343); experiment: qHTS Assay for Inhibitors of PDE-IV (AID 607; active means well fitted activation curve with a large enough effect in the main read-out, with a control signal flat, not every such curve was filed as active; further: % of control where 0% means no effect); details: HEK293 ACTOne CNG channel cells, membrane potential fluorescence; series mostly up to 22.9 µM
Sequence of 3',5'-cyclic-AMP phosphodiesterase 4B (Homo sapiens) (Q07343 whole entry, looked up): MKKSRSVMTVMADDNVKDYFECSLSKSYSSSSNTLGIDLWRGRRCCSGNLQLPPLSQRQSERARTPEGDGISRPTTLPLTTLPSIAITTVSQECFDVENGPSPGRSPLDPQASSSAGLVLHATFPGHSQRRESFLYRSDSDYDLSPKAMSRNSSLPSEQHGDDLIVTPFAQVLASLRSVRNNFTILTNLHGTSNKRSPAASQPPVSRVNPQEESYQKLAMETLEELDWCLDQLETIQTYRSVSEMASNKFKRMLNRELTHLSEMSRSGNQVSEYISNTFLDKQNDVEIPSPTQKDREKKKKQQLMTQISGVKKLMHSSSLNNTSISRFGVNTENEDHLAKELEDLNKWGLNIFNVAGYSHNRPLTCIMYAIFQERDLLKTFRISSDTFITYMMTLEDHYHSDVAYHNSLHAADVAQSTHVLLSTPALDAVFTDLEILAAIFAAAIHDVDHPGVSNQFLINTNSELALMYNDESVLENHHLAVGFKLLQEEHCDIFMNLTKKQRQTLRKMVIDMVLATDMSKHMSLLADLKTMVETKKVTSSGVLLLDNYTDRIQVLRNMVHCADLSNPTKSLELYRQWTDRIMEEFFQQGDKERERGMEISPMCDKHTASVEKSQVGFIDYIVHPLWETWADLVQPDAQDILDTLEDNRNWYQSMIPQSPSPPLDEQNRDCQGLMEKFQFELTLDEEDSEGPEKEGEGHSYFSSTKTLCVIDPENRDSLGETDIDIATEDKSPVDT
How it was run: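 HEK293 ACTOne cells with CNG channel (1000/well), endogenous PDE4; membrane potential dye, compounds up to 22.9 uM final. Fluorescence Ex 535/Em 590; RO 20-1724 (100 uM final) as reference.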

[8] = target: Cytochrome P450 3A4 (Homo sapiens) (UniProt P08684); experiment: qHTS Assay for Inhibitors and Substrates of Cytochrome P450 3A4 (AID 884; active means well fitted curve in the direction sought with a large enough effect; an effect the other way counts as inactive or inconclusive; further: nearly all actives have a fitted effect of over 50% in size; further: potency means the concentration at half of the fitted maximal effect); details: recombinant CYP3A4, Luciferin-PPXE luminescence; series mostly up to 57.1 µM
Sequence of Cytochrome P450 3A4 (Homo sapiens) (P08684 whole entry, looked up): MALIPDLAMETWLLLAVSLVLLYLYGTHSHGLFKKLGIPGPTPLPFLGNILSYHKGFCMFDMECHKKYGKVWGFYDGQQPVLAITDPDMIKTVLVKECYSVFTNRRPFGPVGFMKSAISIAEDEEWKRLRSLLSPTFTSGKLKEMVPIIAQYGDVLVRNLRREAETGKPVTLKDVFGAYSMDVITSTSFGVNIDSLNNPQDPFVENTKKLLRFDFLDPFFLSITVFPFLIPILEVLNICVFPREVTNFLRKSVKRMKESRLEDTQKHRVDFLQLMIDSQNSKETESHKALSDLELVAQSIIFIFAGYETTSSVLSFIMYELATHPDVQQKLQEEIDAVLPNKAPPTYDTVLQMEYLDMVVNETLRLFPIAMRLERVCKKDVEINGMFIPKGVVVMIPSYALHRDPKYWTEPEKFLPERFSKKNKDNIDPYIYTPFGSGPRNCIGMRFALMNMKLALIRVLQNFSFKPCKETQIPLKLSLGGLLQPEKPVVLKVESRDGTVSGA
How it was run: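 20 nM human CYP3A4 with 25 uM Luciferin-PPXE (at KM) in 200 mM KPO4, preincubated 10 min with compound; NADPH regeneration started a 60 min RT reaction. Luciferin detected by luminescence, normalized to 57 uM ketoconazole as full inhibition.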

[9] = Confirmation and Secondary Assay for Modulators of Hemoglobin Beta Chain Splicing at IVS2 654 locus (AID 910; active means well fitted curve in the direction sought with a large enough effect; an effect the other way counts as inactive or inconclusive; further: % of control where 0% means no effect); details: HeLa EGFP-654 splicing reporter, GFP fluorescence, 48 h; series mostly up to 38.3 µM
How it was run: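 HeLa cells stably carrying EGFP interrupted by mutant beta-globin IVS2-654 intron (CMV-driven) were treated with compound for 2 days at 37C; corrected splicing was scored as total peak GFP intensity per well (488 nm excitation, 500-520 nm emission).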

[10] = Confirmation and Secondary Assay for Modulators of Hemoglobin Beta Chain Splicing at IVS2 705 locus (AID 930; active means well fitted curve in the direction sought with a large enough effect; an effect the other way counts as inactive or inconclusive;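 further: HeLa cells stably expressing the EGFP-705 splicing reporter; GFP fluorescence per well restored by corrected splicing of the IVS2-705 intron in EGFP; % of control where 0% means no effect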); details: HeLa EGFP-705 splicing reporter, GFP fluorescence, 48 h; series mostly up to 38.3 µM
How it was run: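 Read-out: total peak GFP fluorescence per well (488 nm excitation, 500-520 nm emission) by laser-scanning cytometry. Cells: HeLa EGFP-705 splicing reporter, 2 days compound exposure in Optimem/2% FCS.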

[11] = target: ATP-dependent 6-phosphofructokinase (Trypanosoma brucei brucei) (UniProt O15648); experiment: qHTS Assay to Find Inhibitors of T. brucei phosphofructokinase: hit validation (AID 492961; active means well fitted curve in the direction sought with a large enough effect; an effect the other way counts as inactive or inconclusive); details: T. brucei PFK, ADP-Glo luminescence; series mostly up to 51.4 µM
Sequence of ATP-dependent 6-phosphofructokinase (Trypanosoma brucei brucei) (O15648 whole entry, looked up): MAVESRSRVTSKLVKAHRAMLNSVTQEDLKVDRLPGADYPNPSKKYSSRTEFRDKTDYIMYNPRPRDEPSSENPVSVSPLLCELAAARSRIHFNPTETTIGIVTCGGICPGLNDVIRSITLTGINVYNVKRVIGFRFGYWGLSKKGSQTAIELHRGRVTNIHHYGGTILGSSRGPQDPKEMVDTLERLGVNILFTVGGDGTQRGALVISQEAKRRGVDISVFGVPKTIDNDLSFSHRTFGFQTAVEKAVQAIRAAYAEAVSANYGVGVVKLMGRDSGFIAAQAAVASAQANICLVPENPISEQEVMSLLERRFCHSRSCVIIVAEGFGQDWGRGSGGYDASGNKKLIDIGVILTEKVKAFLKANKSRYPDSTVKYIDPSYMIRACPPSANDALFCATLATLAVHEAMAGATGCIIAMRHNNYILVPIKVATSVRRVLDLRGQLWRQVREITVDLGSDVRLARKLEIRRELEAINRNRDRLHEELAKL
How it was run: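 PFK 1.25 nM, F6P 0.5 mM, ATP 0.1 mM, MgCl2 5 mM, 0.1 M TEA pH 8.0, Tween20 0.01%, BSA 0.1%; 45 min RT. ADP-Glo two-step detection, luminescence. qHTS titration; curve fitting with curve-class categorization.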

[12] = qHTS profiling for inhibitors of Plasmodium falciparum proliferation (AID 504749; active means well fitted curve in the direction sought with a large enough effect; an effect the other way counts as inactive or inconclusive;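 further: 0% = DMSO vehicle and full inhibition = artemisinin control; nearly all actives have a fitted effect of over 60% in size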); details: P. falciparum in erythrocytes, SYBR Green DNA, 72 h, at 28.7 µM (top of the series)
How it was run: (§1)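 P. falciparum-infected erythrocytes (0.3% parasitemia, 2.5% hematocrit final) were exposed to compounds for 72 h at 37 C in 5% CO2, then lysed with SYBR Green buffer overnight at room temperature; parasite DNA fluorescence was normalized to artemisinin and DMSO controls.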

DFO2036 = experiment: as above; details: P. falciparum in erythrocytes, SYBR Green DNA, 72 h; series mostly up to 28.7 µM
How it was run: as §1

[13] = target: Glucocorticoid receptor (Homo sapiens) (UniProt P04150); experiment: GR-EFC Redistribution (AID 451; calls by dose curve; further: potency means the concentration at half of the fitted maximal effect); details: CHO-K1 GR-EFC translocation, beta-gal luminescence, 2 h
Sequence of Glucocorticoid receptor (Homo sapiens) (P04150 whole entry, looked up, the tested form may be a part): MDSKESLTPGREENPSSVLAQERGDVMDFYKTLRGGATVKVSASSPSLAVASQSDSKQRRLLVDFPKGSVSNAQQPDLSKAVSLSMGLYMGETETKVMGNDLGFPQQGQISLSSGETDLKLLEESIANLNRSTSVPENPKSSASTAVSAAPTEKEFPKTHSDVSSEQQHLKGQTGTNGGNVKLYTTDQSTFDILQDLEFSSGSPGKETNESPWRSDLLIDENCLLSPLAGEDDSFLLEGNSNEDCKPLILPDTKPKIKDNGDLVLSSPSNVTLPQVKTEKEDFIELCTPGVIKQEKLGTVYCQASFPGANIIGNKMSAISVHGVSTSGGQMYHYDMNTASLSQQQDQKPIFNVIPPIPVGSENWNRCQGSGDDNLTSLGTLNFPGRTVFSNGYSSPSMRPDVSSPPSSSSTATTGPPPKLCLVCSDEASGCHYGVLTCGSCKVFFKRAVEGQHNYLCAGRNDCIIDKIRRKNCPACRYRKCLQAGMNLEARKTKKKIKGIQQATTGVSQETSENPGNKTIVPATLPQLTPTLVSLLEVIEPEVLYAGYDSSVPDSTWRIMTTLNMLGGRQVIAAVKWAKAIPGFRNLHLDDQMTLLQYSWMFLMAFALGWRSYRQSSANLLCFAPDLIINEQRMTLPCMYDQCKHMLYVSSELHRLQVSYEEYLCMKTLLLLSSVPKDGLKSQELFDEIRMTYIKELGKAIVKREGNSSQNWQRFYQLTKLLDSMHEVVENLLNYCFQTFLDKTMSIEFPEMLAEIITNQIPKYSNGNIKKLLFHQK
How it was run: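 CHO-K1 cells stably expressing nuclear-localized β-gal enzyme acceptor and GR fused C-terminally to the enzyme donor fragment; ligand-driven nuclear translocation restores β-gal by complementation. Compounds titrated up to 46 uM final, 2 h at 37 °C; luminescence read.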

[14] = target: Cytochrome P450 3A4 (Homo sapiens) (UniProt P08684); experiment: qHTS Assay for Activators of Cytochrome P450 3A4 (AID 885; active means well fitted curve in the direction sought with a large enough effect; an effect the other way counts as inactive or inconclusive; further: nearly all actives have a fitted effect of over 65% in size); details: recombinant CYP3A4, Luciferin-PPXE luminescence, 60 min; series mostly up to 11.4 µM
How it was run: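 Human CYP3A4 (20 nM) with Luciferin-PPXE at 25 uM (its KM) in 200 mM KPO4; 10 min compound preincubation, then NADPH regeneration and 60 min reaction at RT. Luciferin read by luminescence; normalized to 57 uM ketoconazole full inhibition.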

[15] = target: Cytochrome P450 2C19 (Homo sapiens) (UniProt P33261); experiment: qHTS Assay for Inhibitors and Substrates of Cytochrome P450 2C19 (AID 899; active means well fitted curve in the direction sought with a large enough effect; an effect the other way counts as inactive or inconclusive; further: potency means the concentration at half of the fitted maximal effect; nearly all actives have a fitted effect of over 60% in size); details: recombinant CYP2C19, luciferin-H EGE luminescence; series mostly up to 11.4 µM
Sequence of Cytochrome P450 2C19 (Homo sapiens) (P33261 whole entry, looked up): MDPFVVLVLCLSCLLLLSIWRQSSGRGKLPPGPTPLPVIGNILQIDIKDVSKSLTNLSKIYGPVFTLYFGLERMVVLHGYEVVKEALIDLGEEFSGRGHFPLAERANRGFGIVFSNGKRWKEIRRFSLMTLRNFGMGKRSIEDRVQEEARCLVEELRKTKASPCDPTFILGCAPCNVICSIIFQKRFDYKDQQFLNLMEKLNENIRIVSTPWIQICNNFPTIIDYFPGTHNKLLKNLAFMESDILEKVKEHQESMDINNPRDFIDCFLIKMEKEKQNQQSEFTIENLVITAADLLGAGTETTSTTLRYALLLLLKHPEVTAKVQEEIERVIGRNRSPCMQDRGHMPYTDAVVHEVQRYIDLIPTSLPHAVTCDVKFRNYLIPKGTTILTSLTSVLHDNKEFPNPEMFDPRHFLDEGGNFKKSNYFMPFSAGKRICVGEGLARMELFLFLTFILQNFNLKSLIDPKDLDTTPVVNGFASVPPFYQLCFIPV
How it was run: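 Human CYP2C19 (5nM) with Luciferin-H EGE at 10uM (its KM) in 50mM KPO4 was preincubated with compound for 10 min at 37C. NADPH regeneration started a 60 min 37C reaction. Luciferin was read by luminescence, normalized to 57uM ketoconazole.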

[16] = target: Cytochrome P450 2D6 (Homo sapiens) (UniProt P10635); experiment: qHTS Assay for Inhibitors and Substrates of Cytochrome P450 2D6 (AID 891; active means well fitted curve in the direction sought with a large enough effect; an effect the other way counts as inactive or inconclusive;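 further: luciferin methyl ether substrate demethylated by CYP2D6 with NADPH regeneration; on the % scale 0 is the no-effect control and ±100 the full control effect; nearly all actives have a fitted effect of over 60% in size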); details: recombinant CYP2D6, luciferin-ME EGE luminescence; series mostly up to 11.4 µM
Sequence of Cytochrome P450 2D6 (Homo sapiens) (P10635 whole entry, looked up): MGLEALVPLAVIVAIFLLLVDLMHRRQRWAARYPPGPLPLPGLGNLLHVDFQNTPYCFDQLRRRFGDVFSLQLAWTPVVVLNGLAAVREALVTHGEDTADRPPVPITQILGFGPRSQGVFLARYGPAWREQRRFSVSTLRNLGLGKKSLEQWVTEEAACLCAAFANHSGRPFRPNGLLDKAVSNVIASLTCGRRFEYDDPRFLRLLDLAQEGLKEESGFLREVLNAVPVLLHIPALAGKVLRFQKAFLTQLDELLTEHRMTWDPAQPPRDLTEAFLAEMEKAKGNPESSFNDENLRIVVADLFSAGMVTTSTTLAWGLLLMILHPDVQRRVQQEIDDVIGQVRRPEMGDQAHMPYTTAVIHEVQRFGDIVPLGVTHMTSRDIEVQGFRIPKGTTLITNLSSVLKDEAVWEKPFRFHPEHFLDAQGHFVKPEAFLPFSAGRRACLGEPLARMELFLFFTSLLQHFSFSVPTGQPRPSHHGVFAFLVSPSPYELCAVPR
How it was run: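 Human CYP2D6 (5 nM) with 30 uM Luciferin-ME EGE (at Km) in 100 mM KPO4, compound preincubated 10 min, then NADPH regeneration system for 60 min at room temperature. Luciferin read by luminescence; normalized to 1.43 uM quinidine.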

[17] = target: Glucocorticoid receptor (Homo sapiens) (UniProt P04150); experiment: GR-GFP Redistribution (AID 450;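 active means compounds whose dose series gives a full or clear partial fitted curve of increased nuclear translocation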; further: potency means the concentration at half of the fitted maximal effect); details: U2OS GR-GFP nuclear translocation, laser cytometry, 2 h

SMILES | Potency [1] [µM] | activity change, negative = inhibition [2] [%] | Potency [3] | activity change, negative = inhibition [4] [%] | activity, negative = inhibition [5] [%] | Potency [6] | Potency [7] | Potency [8] | outcome [9] | outcome [10] | outcome [11] | activity, negative = inhibition ([12]; parasite line A) [%] | activity, negative = inhibition ([12]; parasite line B) [%] | Potency (DFO2036) | Potency [13] [µM] | Potency [14] | Potency [15] | Potency [16] | Potency [17] [µM]
N[C@@H](Cc1ccccc1)C(=O)O | > 11.4 | 3.61 | inactive | 14.5 | 12.6 | inactive | inactive | inactive | inactive | inactive | inactive | 4.49 | -0.635 | inactive | – | – | – | – | –
O[C@@H](C1=C/C(=C\c2ccncc2)c2ccccc21)c1ccncc1 | > 11.4 | 6.34 | 0.1 µM (active) | -26.9 | -15.9 | inactive | inactive | 0.794 µM (active) | – | – | – | – | – | – | > 9.22 | inactive | 0.158 µM (active) | – | –
c1ccc2c(c1)nnn2CN1CCOCC1 | > 11.4 | 1.95 | inactive | -0.506 | -18.4 | inactive | inactive | – | – | – | – | – | – | – | > 9.22 | – | – | inactive | –
Nc1ccc(C(=O)C[C@H](N)C(=O)O)cc1O | > 11.4 | 8.27 | inactive | -4.19 | 6.37 | inactive | inactive | – | – | – | – | – | – | – | > 9.22 | – | – | – | –
CC(C)(C)COS(=O)OCC(C)(C)C | > 11.4 | -7.58 | inactive | 3.4 | 13.1 | inactive | inactive | – | – | – | – | – | – | – | > 9.22 | – | – | – | –
Cc1cc(C)c2c(SCc3ccc(Cl)cc3Cl)nc(N)nc2n1 | > 11.4 | 0.307 | 3.16 µM (active) | -14.4 | – | inactive | inactive | – | – | – | – | – | – | – | > 9.22 | – | – | – | > 46
CC(=O)Nc1ccc2c(c1)C(=Nc1ccc(C(=O)O)cc1)c1ccccc1-2 | > 11.4 | 2.47 | 0.316 µM (active) | 27.4 | 4.14 | inactive | inactive | – | – | – | – | – | – | – | > 9.22 | inactive | – | – | –
